“And” between values parts separate entries of the source, which are not always exact repeats. Equal values may be shown once. Records with an inconclusive call do not appear. A call without a number means that no potency is given here. Where a structure was tested more than once in an assay, its records may differ in their call. The source made the active and inactive calls. Unless noted, the call rests on the fitted dose curve.
The compounds below were run against Acetylcholinesterase (Homo sapiens) (UniProt P22303) (assay: Acetylcholinesterase (AChE) small molecule antagonists: fluorescence cell-based qHTS assay (AID 1347398; further: nearly all actives have a fitted effect of over 50% in size)). Settings: SH-SY5Y cells; Potency: AChE activity; series mostly up to 115 µM; activity change, negative = inhibition: at the top concentration.
Summary of the method: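 Using neuroblastoma SH-SY5Y cells as the enzyme source, test chemicals are preincubated 30 min at 37 C; AChE-driven acetylthiocholine cleavage is then quantified by thiocholine-dependent Thiolite Green fluorescence after 40 min at room temperature.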
Potency means the concentration at half of the fitted maximal effect.

Sequence of Acetylcholinesterase (Homo sapiens) (P22303 whole entry, looked up): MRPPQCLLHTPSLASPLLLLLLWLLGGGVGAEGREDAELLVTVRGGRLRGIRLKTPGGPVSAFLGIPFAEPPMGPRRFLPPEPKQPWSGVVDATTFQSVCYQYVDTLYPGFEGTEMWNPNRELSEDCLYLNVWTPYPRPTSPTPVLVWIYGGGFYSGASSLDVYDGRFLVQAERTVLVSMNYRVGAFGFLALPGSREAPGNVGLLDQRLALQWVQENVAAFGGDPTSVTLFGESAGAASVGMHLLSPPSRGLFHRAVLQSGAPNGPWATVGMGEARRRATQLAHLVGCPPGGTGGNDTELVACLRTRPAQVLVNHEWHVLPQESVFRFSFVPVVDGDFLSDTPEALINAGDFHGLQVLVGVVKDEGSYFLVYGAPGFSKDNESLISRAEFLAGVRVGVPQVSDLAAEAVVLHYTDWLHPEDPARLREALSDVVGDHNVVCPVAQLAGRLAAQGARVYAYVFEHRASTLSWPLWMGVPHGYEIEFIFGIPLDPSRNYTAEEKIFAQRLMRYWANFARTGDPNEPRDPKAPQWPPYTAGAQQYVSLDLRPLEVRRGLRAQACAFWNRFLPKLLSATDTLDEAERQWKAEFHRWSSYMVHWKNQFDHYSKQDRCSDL

Compound	activity change, negative = inhibition	Potency
C=CCN=C=S	-1.66% (inactive)	–
CCOP(=S)(OCC)Oc1cc(C)nc(C(C)C)n1	–	35.8 µM (active) and 56.4 µM (active)
Nc1cc(Cl)cc(Cl)c1	–	inactive
O=C(O)C1C(C(=O)O)C2(Cl)C(Cl)=C(Cl)C1(Cl)C2(Cl)Cl (configuration not stated)	–	inactive
N#Cc1ccccn1	–	inactive
[N-]=[N+]=CC(=O)OC[C@H](N)C(=O)O	–	inactive
CN(C)NC(=O)CCC(=O)O	–	inactive
CC(=O)C1CCOC1=O (configuration not stated)	–	inactive
O=C(O)Cc1ccccc1	–	inactive
COP(=S)(OC)Oc1ccc(SC)c(C)c1	–	inactive
c1ccc2c(c1)CCCC2	–	inactive
CC(=O)/C=C/c1ccccc1	–	inactive
C/C=C/c1ccc2c(c1)OCO2	–	inactive
Cc1cccc(C)c1N	–	inactive
COc1nc(NC(C)C)nc(NC(C)C)n1	–	inactive
N#Cc1cccc(C#N)c1	–	inactive
Nc1cccc(Cl)c1	–	inactive
OC[C@@H](O)[C@H]1O[C@@H]2O[C@H](C(Cl)(Cl)Cl)O[C@@H]2[C@H]1O	–	inactive
COP(=S)(OC)SCN1C(=O)c2ccccc2C1=O	–	inactive
Nc1nc(N)nc(NC2CC2)n1	–	inactive
Cc1ccc(N=C=O)cc1N=C=O	–	inactive
CC(C)CCCCCCOC(=O)c1ccccc1C(=O)OCCCCCCC(C)C	–	inactive
CN(C)C(=O)Cl	–	inactive
Cc1ccc(O)c(C)c1	–	inactive
C=CC#N	–	inactive
CC12CC1(C)C(=O)N(c1cc(Cl)cc(Cl)c1)C2=O (configuration not stated)	–	inactive
C=C(C)C(=O)OCC(CC)CCCC (configuration not stated)	–	inactive
CC[N+](=O)[O-]	–	inactive
O=C(O)C(Br)Br	–	inactive

These compounds were tested against Acetylcholinesterase (Homo sapiens) (UniProt P22303) (assay: Acetylcholinesterase (AChE) small molecule antagonists: enzyme-based qHTS assay with human liver microsomes (AID 1347399; further: nearly all actives have a fitted effect of over 60% in size)). Settings: Potency: qHTS inhibition; series mostly up to 115 µM; activity change, negative = inhibition: at the top concentration.
Summary of the method: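 Recombinant human AChE (50 mU/mL in the enzyme mix) and human liver microsomes (0.25 mg/mL final) were preincubated with compound and NADPH (0.25 mg/mL final) for 30 min at 37 C. Acetylthiocholine/DTNB was then added; thiocholine was read colorimetrically after 10 min at room temperature.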

Compound	Potency
C=CCN=C=S	inactive
CCOP(=S)(OCC)Oc1cc(C)nc(C(C)C)n1	inactive and 8.71 µM (active)
Nc1cc(Cl)cc(Cl)c1	inactive
O=C(O)C1C(C(=O)O)C2(Cl)C(Cl)=C(Cl)C1(Cl)C2(Cl)Cl (configuration not stated)	inactive
N#Cc1ccccn1	inactive
[N-]=[N+]=CC(=O)OC[C@H](N)C(=O)O	inactive
CN(C)NC(=O)CCC(=O)O	inactive
CC(=O)C1CCOC1=O (configuration not stated)	inactive
O=C(O)Cc1ccccc1	inactive
COP(=S)(OC)Oc1ccc(SC)c(C)c1	inactive
c1ccc2c(c1)CCCC2	inactive
CC(=O)/C=C/c1ccccc1	inactive
C/C=C/c1ccc2c(c1)OCO2	inactive
Cc1cccc(C)c1N	inactive
COc1nc(NC(C)C)nc(NC(C)C)n1	inactive
N#Cc1cccc(C#N)c1	inactive
Nc1cccc(Cl)c1	inactive
OC[C@@H](O)[C@H]1O[C@@H]2O[C@H](C(Cl)(Cl)Cl)O[C@@H]2[C@H]1O	inactive
COP(=S)(OC)SCN1C(=O)c2ccccc2C1=O	inactive
Nc1nc(N)nc(NC2CC2)n1	inactive
Cc1ccc(N=C=O)cc1N=C=O	inactive
CC(C)CCCCCCOC(=O)c1ccccc1C(=O)OCCCCCCC(C)C	inactive
CN(C)C(=O)Cl	inactive
Cc1ccc(O)c(C)c1	inactive
C=CC#N	inactive
CC12CC1(C)C(=O)N(c1cc(Cl)cc(Cl)c1)C2=O (configuration not stated)	inactive
C=C(C)C(=O)OCC(CC)CCCC (configuration not stated)	inactive
CC[N+](=O)[O-]	inactive
O=C(O)C(Br)Br	inactive

These compounds were tested against Cytochrome P450 2D6 (Homo sapiens) (UniProt P10635) (assay: Cytochrome P450 Family 2 Subfamily D Member 6 (CYP2D6) small molecule antagonists: luciferase reporter qHTS assay (AID 1671196; active means well fitted inhibition curve with a large enough effect in the repeat runs; further: nearly all actives have a fitted effect of over 50% in size)). Settings: P450-Glo CYP2D6 enzyme assay, luciferin luminescence, 1 h; series mostly up to 115 µM; activity change, negative = inhibition: at the top concentration.
Summary of the method: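 CYP2D6 activity was followed as luminescence from its luciferin product after a 1 h NADPH-driven reaction at room temperature. Enzyme-substrate mix and compound were pre-incubated for 10 min, and the signal was read 20 min after adding detection reagent.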

Sequence of Cytochrome P450 2D6 (Homo sapiens) (P10635 whole entry, looked up): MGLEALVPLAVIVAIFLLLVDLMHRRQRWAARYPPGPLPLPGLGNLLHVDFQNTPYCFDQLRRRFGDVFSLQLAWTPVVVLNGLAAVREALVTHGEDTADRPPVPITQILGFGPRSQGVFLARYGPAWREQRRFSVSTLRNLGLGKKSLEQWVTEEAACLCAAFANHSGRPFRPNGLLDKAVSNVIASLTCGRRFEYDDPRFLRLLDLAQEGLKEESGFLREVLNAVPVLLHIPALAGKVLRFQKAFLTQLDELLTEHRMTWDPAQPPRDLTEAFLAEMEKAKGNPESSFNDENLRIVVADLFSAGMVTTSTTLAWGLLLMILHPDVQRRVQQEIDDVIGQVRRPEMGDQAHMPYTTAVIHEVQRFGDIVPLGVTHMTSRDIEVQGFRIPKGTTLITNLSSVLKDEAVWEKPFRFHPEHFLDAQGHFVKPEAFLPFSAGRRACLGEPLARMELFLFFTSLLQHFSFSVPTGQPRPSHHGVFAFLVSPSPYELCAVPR

Compound	Potency	activity change, negative = inhibition
O=C(O)C1C(C(=O)O)C2(Cl)C(Cl)=C(Cl)C1(Cl)C2(Cl)Cl (configuration not stated)	inactive	–
CN(C)NC(=O)CCC(=O)O	inactive	–
O=C(O)Cc1ccccc1	40 µM (active) and 12.3 µM (active)	–
c1ccc2c(c1)CCCC2	7.25 µM (active) and inactive	–
CC(=O)/C=C/c1ccccc1	inactive and 35.6 µM (active)	–
C/C=C/c1ccc2c(c1)OCO2	inactive	–
COc1nc(NC(C)C)nc(NC(C)C)n1	inactive	–
N#Cc1cccc(C#N)c1	31.2 µM (active) and inactive	–
OC[C@@H](O)[C@H]1O[C@@H]2O[C@H](C(Cl)(Cl)Cl)O[C@@H]2[C@H]1O	inactive	–
Nc1nc(N)nc(NC2CC2)n1	–	-2.55% (inactive)
Cc1ccc(N=C=O)cc1N=C=O	40.9 µM (active) and 11.2 µM (active) and inactive	–
CC(C)CCCCCCOC(=O)c1ccccc1C(=O)OCCCCCCC(C)C	inactive	–
C=CC#N	inactive	–
C=C(C)C(=O)OCC(CC)CCCC (configuration not stated)	inactive	–
CC[N+](=O)[O-]	inactive	–

The compounds below were run against Cytochrome P450 2C19 (Homo sapiens) (UniProt P33261) (assay: Cytochrome P450 Family 2 Subfamily C Member 19 (CYP2C19) small molecule antagonists: luciferase reporter qHTS assay (AID 1671197; active means well fitted inhibition curve with a large enough effect in the repeat runs; further: nearly all actives have a fitted effect of over 65% in size)). Settings: P450-Glo CYP2C19 enzyme, luciferin luminescence, 1 h; series mostly up to 115 µM; activity change, negative = inhibition: at the top concentration.
Summary of the method: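 Luminescent readout of CYP2C19 activity: luciferin product detected 20 min after adding detection reagent. Before that, compound and enzyme-substrate mix preincubated 10 min at room temperature; NADPH-regenerating system started a 1 h, 37C reaction. Ketoconazole as positive control.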

Sequence of Cytochrome P450 2C19 (Homo sapiens) (P33261 whole entry, looked up): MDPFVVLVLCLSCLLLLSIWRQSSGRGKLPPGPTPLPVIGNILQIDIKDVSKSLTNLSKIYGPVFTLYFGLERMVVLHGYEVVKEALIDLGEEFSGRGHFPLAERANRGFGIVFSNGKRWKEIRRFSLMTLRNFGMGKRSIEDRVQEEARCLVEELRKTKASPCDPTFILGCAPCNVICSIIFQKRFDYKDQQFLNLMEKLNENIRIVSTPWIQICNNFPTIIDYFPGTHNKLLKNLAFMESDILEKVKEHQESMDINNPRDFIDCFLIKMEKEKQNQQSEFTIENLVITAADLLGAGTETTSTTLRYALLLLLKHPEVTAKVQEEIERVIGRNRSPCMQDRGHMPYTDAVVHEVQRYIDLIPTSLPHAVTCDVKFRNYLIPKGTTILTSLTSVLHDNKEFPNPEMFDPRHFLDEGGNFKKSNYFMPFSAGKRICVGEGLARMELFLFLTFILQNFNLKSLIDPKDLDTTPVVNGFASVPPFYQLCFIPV

Compound	Potency	activity change, negative = inhibition
C=CCN=C=S	40.8 µM (active) and inactive	–
CCOP(=S)(OCC)Oc1cc(C)nc(C(C)C)n1	56.7 µM (active) and 502 nM (active) and 692 nM (active)	–
Nc1cc(Cl)cc(Cl)c1	inactive	–
O=C(O)C1C(C(=O)O)C2(Cl)C(Cl)=C(Cl)C1(Cl)C2(Cl)Cl (configuration not stated)	inactive	–
N#Cc1ccccn1	inactive and 71 µM (active)	–
[N-]=[N+]=CC(=O)OC[C@H](N)C(=O)O	inactive	–
CN(C)NC(=O)CCC(=O)O	inactive	–
CC(=O)C1CCOC1=O (configuration not stated)	–	28.5% [at 52.9 µM] (inactive)
O=C(O)Cc1ccccc1	–	25.3% [at 52.9 µM] (inactive)
COP(=S)(OC)Oc1ccc(SC)c(C)c1	1.57 µM (active) and 710 nM (active) and 1.1 µM (active)	–
c1ccc2c(c1)CCCC2	inactive	–
CC(=O)/C=C/c1ccccc1	78.2 µM (active)	–
C/C=C/c1ccc2c(c1)OCO2	inactive and 79.6 µM (active)	–
Cc1cccc(C)c1N	–	-26.6% (inactive)
N#Cc1cccc(C#N)c1	inactive	–
Nc1cccc(Cl)c1	40.4 µM (active) and inactive	–
OC[C@@H](O)[C@H]1O[C@@H]2O[C@H](C(Cl)(Cl)Cl)O[C@@H]2[C@H]1O	35.5 µM (active) and inactive	–
COP(=S)(OC)SCN1C(=O)c2ccccc2C1=O	715 nM (active) and 710 nM (active) and 436 nM (active)	–
Nc1nc(N)nc(NC2CC2)n1	inactive	–
Cc1ccc(N=C=O)cc1N=C=O	36.5 µM (active) and 10 µM (active) and inactive	–
CC(C)CCCCCCOC(=O)c1ccccc1C(=O)OCCCCCCC(C)C	71 µM (active)	–
CN(C)C(=O)Cl	–	9.1% (inactive)
Cc1ccc(O)c(C)c1	–	-23.2% (inactive)
C=CC#N	inactive	–
CCCCCCCCCCCCCCCCCC(=O)O	281 nM (active) and inactive	–
CC12CC1(C)C(=O)N(c1cc(Cl)cc(Cl)c1)C2=O (configuration not stated)	22.4 µM (active)	–
C=C(C)C(=O)OCC(CC)CCCC (configuration not stated)	40.7 µM (active) and inactive	–
CC[N+](=O)[O-]	72.5 µM (active) and inactive	–
O=C(O)C(Br)Br	inactive	–

Source: PubChem BioAssay (Tox21)
